These results are taken from PubChem BioAssay (NCATS).

The nature of experiment [1]: qHTS profiling for inhibitors of Plasmodium falciparum proliferation (AID 504749).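 As to activity, negative = inhibition: 0% = DMSO vehicle and full inhibition = artemisinin control.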 As to all read-outs here: nearly all actives have a fitted effect of over 60% in size. The following applies: P. falciparum in erythrocytes, SYBR Green DNA, 72 h; for activity, negative = inhibition: at 28.7 µM (top of the series). The procedure, abridged:
(§1)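 Readout was DNA-dye fluorescence from lysed cultures, ex 485/em 535 nm. Parasitized red cells had grown 72 h with compound; data scaled between 0.29 uM artemisinin and DMSO wells and corrected using vehicle-only plates.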
A general note: In qHTS, concentration-response curves come from the screen itself.

A further experiment concerns 3D7. The description is as above. The following applies: P. falciparum in erythrocytes, SYBR Green DNA, 72 h; series mostly up to 28.7 µM. The essentials: as §1
A further experiment concerns AA1029. The experiment is described as above. The settings on record: P. falciparum in erythrocytes, SYBR Green DNA, 72 h; series mostly up to 28.7 µM. The essentials:
as §1

The next experiment deals with AS120. The experiment is described as above. The settings on record: P. falciparum in erythrocytes, SYBR Green DNA, 72 h; series mostly up to 28.7 µM. The procedure, abridged: as §1
For another experiment, the system named is ATS189. The description is as above. The following applies: P. falciparum in erythrocytes, SYBR Green DNA, 72 h; series mostly up to 28.7 µM. The procedure, abridged:
as §1

For another experiment, the system named is C2A. Described as above. The following applies: P. falciparum in erythrocytes, SYBR Green DNA, 72 h; series mostly up to 28.7 µM. The procedure, abridged: as §1
The subject of the next experiment is CP191. The experiment is described as above. The settings on record: P. falciparum in erythrocytes, SYBR Green DNA, 72 h; series mostly up to 28.7 µM. The essentials:
as §1

Another experiment relates to CP215. The experiment is described as above. The settings on record: P. falciparum in erythrocytes, SYBR Green DNA, 72 h; series mostly up to 28.7 µM. The procedure, abridged: as §1
Another experiment relates to CP217. The experiment is described as above. The following applies: P. falciparum in erythrocytes, SYBR Green DNA, 72 h; series mostly up to 28.7 µM. The procedure, abridged:
as §1

For a further experiment, the system named is CP238. The description is as above. The settings on record: P. falciparum in erythrocytes, SYBR Green DNA, 72 h; series mostly up to 28.7 µM. The procedure, abridged: as §1
A further experiment deals with CP247. Described as above. The settings on record: P. falciparum in erythrocytes, SYBR Green DNA, 72 h; series mostly up to 28.7 µM. The essentials: as §1
In another experiment the test system is CP252. The experiment is described as above. The following applies: P. falciparum in erythrocytes, SYBR Green DNA, 72 h; series mostly up to 28.7 µM. The essentials: as §1
Another experiment has as its system CP256. The description is as above. The following applies: P. falciparum in erythrocytes, SYBR Green DNA, 72 h; series mostly up to 28.7 µM. The essentials: as §1
Another experiment concerns CP286. The description is as above. The settings on record: P. falciparum in erythrocytes, SYBR Green DNA, 72 h; series mostly up to 28.7 µM. The procedure, abridged:
as §1

In another experiment the test system is CP291. The description is as above. The following applies: P. falciparum in erythrocytes, SYBR Green DNA, 72 h; series mostly up to 28.7 µM. The essentials: as §1
In the next experiment the test system is CP325. Described as above. The settings on record: P. falciparum in erythrocytes, SYBR Green DNA, 72 h; series mostly up to 28.7 µM. The procedure, abridged: as §1
Another experiment deals with HB3. The description is as above. The settings on record: P. falciparum in erythrocytes, SYBR Green DNA, 72 h; series mostly up to 28.7 µM. The essentials: as §1

Records with an inconclusive call do not appear. Values without a mark were called inactive. Activity calls are given as the source filed them. Calls follow the shape of the dose curve; as a rule, active = well fitted inhibition curve with a large enough effect; inconclusive = small, poorly fitted or top-dose-only effect; inactive = flat fitted curve, though single readings scatter.
Potency is read from the fitted curve at half-maximal effect.

With `C[C@]12C=CC(=O)C=C1CC[C@@H]1C2CC[C@]2(C)OC(=O)CCC12` (stereo not given in full), the activity, negative = inhibition in experiment [1] (parasite line A) was 2.99%; in experiment [1] (parasite line B), 7.55%. For the same compound, the Potency result in the experiment on 3D7, with AA1029, in the experiment on AS120, in the experiment on ATS189, with C2A and in the experiment on CP191 was “inactive” each time. The Potency result in the experiment on CP215, with CP217, in the experiment with CP238, with CP247, in the experiment with CP252 and with CP256 was “inactive” throughout. In addition, the Potency result with CP286, with CP291, with CP325 and in the experiment with HB3 was “inactive” each time.

On to `C[C@]12CCC3C(CCC4=C(Cl)C(=O)CC[C@@]43C)C1CCC2O` (stereo not given in full), for which the activity, negative = inhibition was -5.63% in experiment [1] (parasite line A) and -11.9% in experiment [1] (parasite line B). Moreover, the Potency result in the experiment with 3D7, in the experiment with AA1029, in the experiment on AS120, in the experiment with ATS189, in the experiment with C2A and with CP191 was “inactive” throughout. Moreover, the Potency entry in the experiment with CP215, in the experiment on CP217, with CP238, in the experiment with CP247, in the experiment with CP252 and in the experiment on CP256 was “inactive” each time. Besides, the Potency result in the experiment on CP286, with CP291, in the experiment on CP325 and in the experiment with HB3 was “inactive” each time.

Turning to `CCCCCc1cc(O)c2c(c1)OC(C)(C)C1CC=C(C)CC21` (stereo not given), the Potency is 3550 nM (active) in experiment [1] (parasite line A); 1120 nM (active) in experiment [1] (parasite line B); 2820 nM (active) in the experiment on 3D7; 2820 nM (active) in the experiment on AA1029; 2240 nM (active) in the experiment with AS120; 3160 nM (active) with ATS189. For the same compound, the Potency in the experiment with C2A was 10000 nM (active); in the experiment on CP191, 3980 nM (active); with CP215, 4260 nM (active); with CP217, 2240 nM (active); in the experiment with CP238, 3160 nM (active); in the experiment on CP247, 5010 nM (active). In addition, the Potency in the experiment on CP252 is 3160 nM (active); in the experiment on CP256, 11200 nM (active); with CP286 it was 5620 nM (active); in the experiment with CP291 it was 6750 nM (active); in the experiment on CP325, 6010 nM (active); with HB3 it was 5010 nM (active).

Turning to `O=C1CC2OCC=C3CN4CC[C@]56c7ccccc7N1C5C2[C@H]3C[C@H]46` (stereo not given in full), the activity, negative = inhibition in [1] (parasite line B) was -18.7%. Moreover, the Potency result with 3D7, in the experiment on CP191, with CP247 and with HB3 was “inactive” throughout. The Potency with AA1029 was 10000 nM (active); with CP238, 10000 nM (active); with CP256, 8910 nM (active); in the experiment with CP325 it was 13500 nM (active).

As to `CCC/C=C/C=C/C(=O)OC1/C(=C/C(=O)OC)CC2CC(C(C)O)OC(=O)CC(O)CC3CC(OC(C)=O)C(C)(C)C(O)(CC4C/C(=C/C(=O)OC)CC(/C=C\C(C)(C)C1(O)O2)O4)O3` (stereo not given), the Potency was 1580 nM (active) in experiment [1] (parasite line A); 1780 nM (active) in experiment [1] (parasite line B); 2820 nM (active) with 3D7; 1780 nM (active) with AA1029; 1000 nM (active) with AS120; 891 nM (active) with ATS189. Also, the Potency in the experiment with C2A is 1260 nM (active); in the experiment with CP191, 1120 nM (active); with CP215, 1690 nM (active); in the experiment on CP217, 794 nM (active); in the experiment with CP238 it was 1000 nM (active); with CP247 it was 2820 nM (active). Also, the Potency is 1260 nM (active) in the experiment with CP252; 1260 nM (active) with CP256; 2240 nM (active) with CP286; 2690 nM (active) in the experiment on CP291; 2240 nM (active) in the experiment with HB3.

For `CCCCCC(O)C1C(=O)OC(C)C(O)\C=C/C=C\C=C/C=C\C=C(\C)C(O)C(O)C(O)CC(O)CC(O)CC(O)CC(O)CC1O` (stereo not given), the activity, negative = inhibition in experiment [1] (parasite line A) is 11.9%; in experiment [1] (parasite line B) it was -8.14%. For the same compound, the Potency result in the experiment with 3D7, with AA1029, with AS120, with ATS189, with C2A and with CP191 was “inactive” throughout. Moreover, the Potency entry in the experiment with CP215, with CP217, in the experiment on CP238, with CP247, with CP252 and in the experiment with CP256 was “inactive” in each case. Further, the Potency result with CP286, with CP291, in the experiment on CP325 and in the experiment with HB3 was “inactive” each time.

As for `COc1ccc2c3c1O[C@H]1[C@@H](O)C=C[C@H]4C(C2)NCCC341` (stereo not given in full), the values for the activity, negative = inhibition in [1] (parasite line A) and in [1] (parasite line B) were 7.6% and -2.8%, respectively. Further, the Potency result in the experiment on 3D7, in the experiment on AA1029, with AS120, in the experiment with ATS189, in the experiment with C2A and in the experiment on CP191 was “inactive” each time. The Potency entry with CP215, in the experiment on CP217, in the experiment on CP238, with CP247, with CP252 and in the experiment with CP256 was “inactive” each time. For the same compound, the Potency entry with CP286, in the experiment with CP291, with CP325 and with HB3 was “inactive” each time.

With `OCC(O)[C@H]1O[C@@H]2O[C@H](C(Cl)(Cl)Cl)O[C@@H]2[C@H]1O` (stereo not given in full), the activity, negative = inhibition in experiment [1] (parasite line A) was 8.92%; in experiment [1] (parasite line B), 3.35%. For the same compound, the Potency result in the experiment with 3D7, in the experiment with AA1029, in the experiment with AS120, in the experiment on ATS189, in the experiment with C2A and in the experiment with CP191 was “inactive” throughout. The Potency entry in the experiment on CP215, in the experiment with CP217, in the experiment on CP238, in the experiment on CP247, in the experiment with CP252 and in the experiment on CP256 was “inactive” throughout. For the same compound, the Potency entry in the experiment with CP286, with CP291, with CP325 and in the experiment on HB3 was “inactive” throughout.

Consider `C=CC[N+]1(C)CCC23c4c5ccc(O)c4O[C@H]2C(=O)CC[C@@]3(O)C1C5` (stereo not given in full), for which the activity, negative = inhibition in [1] (parasite line A) is 14%; in [1] (parasite line B), 14.5%. Also, the Potency result with 3D7, with AA1029, with AS120, in the experiment on ATS189, in the experiment with C2A and with CP191 was “inactive” throughout. The Potency result with CP215, with CP217, with CP238, with CP247, in the experiment with CP252 and in the experiment on CP256 was “inactive” in each case. The Potency entry in the experiment on CP286, with CP291, in the experiment on CP325 and in the experiment on HB3 was “inactive” in each case.

On to `CC1(C)[C@@H](C=C(Cl)Cl)[C@@H]1C(=O)OCc1c(F)c(F)cc(F)c1F`, for which the activity, negative = inhibition in experiment [1] (parasite line A) is 3.24%; in experiment [1] (parasite line B), 1.84%. Moreover, the Potency result with 3D7, with AA1029, in the experiment on AS120, in the experiment with ATS189, in the experiment with C2A and in the experiment with CP191 was “inactive” throughout. The Potency result in the experiment with CP215, in the experiment on CP217, in the experiment with CP238, in the experiment on CP247, in the experiment on CP252 and in the experiment on CP256 was “inactive” throughout. Also, the Potency entry in the experiment on CP286, in the experiment on CP291, in the experiment with CP325 and in the experiment on HB3 was “inactive” throughout.
